Only some compounds are listed: those with a hit (about 2.3% of all), similar ones and a draw of the others.
ROS inducer: inducers of reactive oxygen species in cancer cells. U2OS ROS induction, H2DCF-DA fluorescence. ROS induction (% of piperlongumine), % at 10 µM. 46,000 compounds, 2% hits. AID 624156; in the data active = ROS induction above about 79%, passing the limit was not always enough;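 also: 0% = DMSO vehicle median and 100% = reference compound median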
YB-1 expression: YB-1 expression inhibition; U2OS, qRT-PCR YB-1 vs CDIP delta delta Cp, 16 h; stronger effect = higher value; zero = DMSO, each unit about twofold; delta delta Cp (YB-1 minus CDIP) (concentration not given with the values); 30,000 compounds, 0.37% hits;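 active = delta delta Cp rounded down to an integer at or above 3, about 3 SD of DMSO wells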;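 also: higher means less YB-1 transcript or more CDIP transcript relative to DMSO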
Starred values were filed as active, the others as inactive; nt = not tested or not shown.

SMILES	ROS inducer	YB-1 expression
C[C@@H]1CCCCO[C@@H](CN(C)Cc2ccc(C(F)(F)F)cc2)[C@@H](C)CN([C@H](C)CO)C(=O)c2cc(NC(=O)c3ccccc3)ccc2O1	71	-0.45
C[C@H](CO)N1C[C@H](C)[C@@H](CN(C)Cc2ccc(Oc3ccccc3)cc2)Oc2c(NS(C)(=O)=O)cccc2C1=O	92*	-0.35
Cc1noc(C)c1NC(=O)Nc1ccc2c(c1)C(=O)N([C@H](C)CO)C[C@H](C)[C@H](CN(C)Cc1ccc3c(c1)OCO3)OCCCC[C@@H](C)O2	-1	0.078
O=C(CC(C(=O)O)n1ccnc1)c1ccc(C2CCCCC2)cc1 (stereo not drawn)	12	nt
COc1ccc(S(=O)(=O)N(C)C[C@@H]2Oc3ccc(N(C)C)cc3CC(=O)N([C@H](C)CO)C[C@H]2C)cc1	96*	-0.41
Cn1c2c(c3ccccc31)C(C)(C)Cc1c-2cnn1-c1ccccc1	18	nt
Cn1c(SCC(=O)c2ccccc2)nnc1C(F)(F)F	-8	nt
C=CCNC(=O)[C@H]1[C@@H]2C(=O)O[C@@H](c3ccccc3)[C@@H](c3ccccc3)N2[C@@H](c2ccc(OCCO)cc2)[C@]12C(=O)N(C(=O)OCCOC)c1ccc(C#CC3=CCCCC3)cc12	122*	0.0068
C=CCNC(=O)[C@@H]1[C@H]2C(=O)O[C@H](c3ccccc3)[C@H](c3ccccc3)N2[C@H](c2ccccc2OCCO)[C@@]12C(=O)Nc1ccc(C#CCCO)cc12	135*	-0.086
C[C@@H]1CN([C@@H](C)CO)C(=O)Cc2cc(NC(=O)Cc3cn(C)c4ccccc34)ccc2O[C@@H]1CN(C)Cc1ccc(-c2ccccc2)cc1	85*	0.26
Cc1ccc(NC(=O)c2oc3ccccc3c2NC(=O)c2ccccc2)cc1	42	nt
C[C@@H]1CCCCO[C@@H](CN(C)S(=O)(=O)c2ccccc2)[C@@H](C)CN([C@H](C)CO)C(=O)c2cc(NC(=O)Nc3ccc(F)cc3)ccc2O1	105*	0.21
O=C(CN1C(=O)c2ccccc2C1=O)N1CCN(Cc2ccccc2)CC1	-16	nt
C[C@@H]1CCCCO[C@@H](CN(C)CC2CCCCC2)[C@@H](C)CN([C@H](C)CO)C(=O)c2cc(NC(=O)c3ccccc3)ccc2O1	8	-0.42
COc1cccc(NC(=O)CCn2nc(-c3ccccc3OC)c3c(C)cc(C)nc32)c1	6	nt
CCCOC(=O)COc1ccc2c(=O)c(-c3ccccc3OC)coc2c1	236*	nt
C=C(C)C(=O)O[C@H]1[C@H]2C(=C)C(=O)O[C@@H]2C[C@@H](C)[C@@H]2O[C@@H]2C(=O)[C@](C)(O)[C@@H]1OC(C)=O	82*	0.12
COc1ccc(-n2ncc3c(N(Cc4ccccc4)Cc4ccccc4)ncnc32)cc1	35	nt
CCn1c(C)c(CCC(=O)N2CCCC2)c(=O)n2nc(-c3ccccc3OC)cc12	8	nt
CCC(C(=O)NC1CCCC1)n1c(SCc2ccc(C)cc2)nc2ccncc21 (stereo not drawn)	53	nt
C[C@H](CO)N1C[C@H](C)[C@H](CN(C)Cc2ccc(-c3ccccc3)cc2)Oc2ccc(NC(=O)Cc3ccccc3)cc2CC1=O	28	0.23
CCOC(=O)c1sc2ncn3c(-c4ccc(C)cc4)nnc3c2c1C	198*	nt
CCOc1cc(C)c(S(=O)(=O)NCCN2CCOCC2)cc1C	-10	nt
C[C@H]1CN([C@@H](C)CO)C(=O)c2cccc(NC(=O)Nc3cccc4ccccc34)c2O[C@@H]1CN(C)S(=O)(=O)c1ccc(F)cc1	151*	-0.56
Cc1cc(/C=C2/C(=N)N3C=CSC3=NC2=O)c(C)n1-c1ccccc1	220*	nt
SMILES	ROS inducer	YB-1 expression
C[C@@H]1CN([C@H](C)CO)C(=O)Cc2cc(NS(=O)(=O)c3ccc(Cl)cc3)ccc2O[C@H]1CN(C)Cc1ccccc1	0	0.17
CCN(CC)c1cc(-c2cccs2)nc(SCC(=O)c2cccs2)c1C#N	220*	-0.31
C[C@H](CO)N1C[C@H](C)[C@H](CN(C)Cc2ccc(Oc3ccccc3)cc2)Oc2ccc(NC(=O)Cc3ccccc3)cc2C1=O	2	-0.27
COCCOC(=O)N1C(=O)[C@@]2(c3ccccc31)[C@H](C(N)=O)[C@H]1C(=O)O[C@H](c3ccccc3)[C@H](c3ccccc3)N1[C@@H]2c1ccc(O)cc1	3	0.17
N#CC1=C(N)Nc2c(c(=O)oc3ccccc23)C1c1ccc(Br)cc1 (stereo not drawn)	81*	-0.4
C[C@@H]1CN([C@H](C)CO)C(=O)c2cc(N(C)C)ccc2O[C@H]1CN(C)Cc1ccc(-c2ccccc2)cc1	-2	-0.13
Cc1c(C(=O)O)cc(-c2ccccc2)n1CCSCc1c(F)cccc1Cl	31	nt
O=c1oc2ccccc2c2c1nc(C(F)(F)F)n2-c1ccccc1	21	nt
O=C1O[C@@H](c2ccccc2)[C@@H](c2ccccc2)N2[C@@H](c3ccc(OCCO)cc3)[C@]3(C(=O)Nc4ccc(C#CC5=CCCCC5)cc43)[C@@H](C(=O)N3CCN(c4ncccn4)CC3)[C@H]12	55	-0.089
CC(C)CCNc1cc(C(C)C)c(C#N)c2nc3ccccc3n12	197*	nt
CCc1ccccc1NC(=O)c1ccc2nc(N3CCC(C)CC3)sc2c1	1	nt
C=CCn1c(-c2cccc(C)c2)nc2ccccc21	-8	nt
C[C@@H]1CN([C@@H](C)CO)C(=O)Cc2cc(NC(=O)NC3CCCCC3)ccc2O[C@@H]1CN(C)Cc1ccccc1	28	0.27
C[C@@H]1CN([C@H](C)CO)C(=O)Cc2cc(NC(=O)CCCCCC(=O)Nc3ccccc3N)ccc2O[C@@H]1CN(C)Cc1ccc(Cl)c(Cl)c1	84*	0.25
O=C1c2ccccc2C(=O)C1c1cc(Cl)cc(Cl)c1	6	nt
COc1ccc(S(=O)(=O)N(C)CC(=O)Nc2ccccc2Br)cc1Cl	112*	nt
C[C@@H]1CCCCO[C@@H](CN(C)C(=O)CCCN(C)C)[C@@H](C)CN([C@H](C)CO)C(=O)c2cc(NS(=O)(=O)c3ccccc3)ccc2O1	-7	-0.018
Cc1ccc(S(=O)(=O)NCCc2nnc3ccc(SCC(=O)N4CCCC4)nn23)cc1	-8	nt
Cc1c(Cc2ccccc2)c(Cl)n2c(nc3ccccc32)c1C#N	164*	nt
O=S(=O)(c1ccccc1)N1CCN(CC(O)COc2ccc3c(c2)CCC3)CC1 (stereo not drawn)	7	nt
C/C(=C/CCC(CO)C1CCC2(C)C3CCC4C(C)(C)C(OC5OC(CO)C(O)C(O)C5O)CC(O)C45CC35CCC12C)COC1OC(CO)C(O)C(O)C1O (stereo not drawn)	-17	0.17
CCc1ccc(NC(=O)N2CCC(N(C)C(C)C)CC2)cc1	-17	nt
CCn1c(CCNC(=O)C2CCCCC2)nc2ccccc21	-1	nt
CNC[C@@H]1Oc2ccc(NS(=O)(=O)c3c(C)noc3C)cc2CC(=O)N([C@H](C)CO)C[C@@H]1C	-6	-0.052
Cc1ccc(-c2nc(NCCC3=CCCCC3)c3ccccc3n2)cc1	21	nt
CCN1C(=O)/C(=C/C=C2\CCCN2C)N(c2ccccc2)C1=S	12	nt
C[C@@H]1CN([C@H](C)CO)C(=O)c2cccc(NS(C)(=O)=O)c2O[C@H]1CN(C)Cc1ccc(-c2ccccc2)cc1	2	-0.48
Cc1ccc(S(=O)(=O)c2ccc(C)cc2)cc1	-1	0.26
COc1ccc(S(=O)(=O)Nc2ccc3c(c2)C(=O)N([C@H](C)CO)C[C@H](C)[C@@H](CN(C)S(=O)(=O)c2ccc(C)cc2)OCCCC[C@@H](C)O3)cc1	20	-1.4

Screens as filed in PubChem.
